Among the data in article PMC5540273 (PLoS ONE, 2017) are Kd values, retold here.

The term pKd denotes the Kd on a negative log10 scale, so that one unit is a factor of ten.

pKd: −log10 of the molar value. A value given as a limit tells only on which side of the number the result lay.

The subject of assay [1] is ERBB2.
Assay [2] relates to FLT1.
Assay [3] has as its system T1, ERK5.
T1 construct: gene MAPK7

Assay [4] has as its system T2, FAK.
T2 construct: gene PTK2

Assay [5] deals with FGFR1.
Assay [6] concerns FGFR2.
For assay [7], the system named is FGFR3.
The subject of assay [8] is FGFR4.
Assay [9] deals with FLT4.
In assay [10] the test system is FLT3.
Assay [11] has as its system GAK.
Assay [12] deals with GRK1.
For assay [13], the system named is GRK4.
Assay [14] has as its system GRK7.
Assay [15] deals with HIPK2.
The subject of assay [16] is HIPK4.
Assay [17] deals with INSRR.
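Further: kd values determined as follow-up on hits from a single-replicate KINOMEscan panel screen.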

In the case of `Cc1ccc(Oc2ccc(Nc3ncnc4cc[nH]c34)cc2C)cn1`, the values for the negative-log Kd (pKd) in assay [1] and in assay [2] were 8.19 and less than 5.00, respectively.

As for `O=C(Nc1n[nH]c2nc(-c3ccccc3)c(Br)cc12)C1CC1` [SB-708998], the pKd in assay [3] is less than 5.00.

Regarding `CCc1nc(-c2cccc(C)c2)c(-c2ccncc2)s1`, the pKd in assay [4] is less than 5.00.

`O=C(NCc1cccs1)c1cc(C(=O)c2c(Cl)cccc2Cl)c[nH]1` [GW823670] showed a pKd in [4] of less than 5.00.

In [5], `FC(F)(F)c1ccc(-c2ncn(CCCN3CCOCC3)c2-c2ccncc2)cc1` [SB-217780] showed a pKd of less than 5.00.

Turning to `COc1cc(OC)cc(-c2cc3cnc(N)nc3nc2NC(=O)NC(C)(C)C)c1`, the negative-log Kd (pKd) in assay [5] was 7.18; in assay [6], 6.51; in assay [7], 6.96.

In [8], `COc1ccc(Nc2nccc(N3CCC(NS(=O)(=O)c4ccc(NC(C)=O)cc4)C3)n2)cc1` (stereo not shown) [GSK1379729] had a pKd of less than 5.00.

In the case of `Nc1ncnc2c1ncn2-c1cccc(F)c1` [SKF-97560], in assay [8], the pKd is less than 5.00.

`COc1cc2nccc(Nc3ccc(OCc4ccc(NC(C)=O)cc4)cc3)c2cc1OC.Cl` [GW440135]: the pKd in assay [2] was 6.17; in assay [9], 6.32.

Compound `Cl.NS(=O)(=O)c1cccc(Nc2cc(-c3ccc(F)cc3)n[nH]2)c1` [GW824645] gave a pKd in assay [10] of 8.12.

On to `COc1ccc(-n2cnc3c(N)ncnc32)cc1` [SKF-97236], for which, in assay [10], the pKd was 6.92.

In assay [11], `Cc1cccc(-c2cc(-c3c[nH]nc3-c3ccccn3)ccn2)c1` [GW679395] showed a pKd of 6.89.

Consider `OCCCNc1nccc(-c2c(-c3cccc(C(F)(F)F)c3)nn3cc(C(F)(F)F)ccc23)n1` [GW630813], for which, in assay [12], the pKd is less than 5.00.

As for `CN1C(=O)C(Nc2cc(Cl)c(O)c(Cl)c2)=C(c2ccc(Cl)cc2)C1=O` [SB-404321], the pKd in assay [13] is less than 5.00.

`CCn1c(-c2ccoc2)nc2cnccc21` [SB-733887]: the negative-log Kd (pKd) in assay [14] was less than 5.00.

As for `Nc1n[nH]c2nnc(-c3ccccc3)c(-c3ccccc3)c12` [GW554060], the pKd in assay [15] was 6.39.

`Cn1c(=O)c(F)c(Nc2ccc(I)cc2F)c2c(=O)n(OC[C@H](O)CO)cnc21` gave a pKd in assay [16] of less than 5.00.

Turning to `COc1cc2ncn(-c3cc(OCc4ccncc4)c(C(N)=O)s3)c2cc1OC` [GSK336313], the pKd in assay [17] is less than 5.00.
